Experimental data: PubChem BioAssay (NCI)
Compounds without any hit were thinned out: in the full panel of roughly 83,000, 20% have a hit.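 Treatment: one concentration, 48 hours, 96-well format. Scoring: percent growth, with anything below 10 considered active.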 Values without a mark were called inactive. Activity calls are given as the source filed them.

Columns and labels:
Assay in all cases: NCI-60 one-dose screen, 48 h (100 = growth as untreated, 0 = no growth, -100 = all killed)
Conditions in all cases: 10 µM unless noted
[1] = test system: DU-145 prostate
[2] = test system: K-562 leukemia
[3] = test system: MALME-3M melanoma
[4] = test system: MDA-MB-231 breast
[5] = test system: RXF 393 renal
[6] = test system: SF-268 CNS
[7] = test system: SF-295 CNS
[8] = test system: SF-539 CNS
[9] = test system: UACC-257 melanoma
[10] = test system: M14 melanoma

Structure (SMILES)	growth [1]	growth [2]	growth [3]	growth [4]	growth [5]	growth [6]	growth [7]	growth [8]	growth [9]	growth [10]
O=c1ccc2ccc(OCCN3CCCCC3)cc2o1	118%	-17.2% (active)	107%	95.7%	114%	110%	98.8%	106%	89.3%	96.1%
CCCCn1c(NC(C)=O)c(S(=O)(=O)c2ccccc2)c2nc3ccccc3nc21	104%	69.3%	98.9%	109%	86.8%	96.7%	111%	97.6%	99.6%	106%
CC1(C)CC[C@]2(CO)CC[C@]3(C)[C@](O)([C@H](O)C[C@@H]4[C@@]5(C)CCCNC(C)(C)[C@@H]5CC[C@]43C)[C@@H]2C1	103%	10.3%	101%	102%	94.9%	98.9%	108%	97.9%	96.3%	96.1%
c1cc(OCCN2CCCCCC2)ccc1CNc1ccc2nc(CCC3CCCCC3)[nH]c2c1	69.8%	3.02% (active)	-72.6% (active)	25.5%	56.2%	69.9%	79.1%	72.8%	31.8%	-69.9% (active)
CCOC(=O)/C=C1\S/C(=N\Nc2cc(=O)[nH]c3ccc(Br)cc23)N(c2ccccc2)C1=O	85.2%	13.4%	82%	86.2%	35.2%	85.6%	100%	80.8%	89.9%	89.5%
Cc1ccc(C2CC(c3cccc(Nc4ccncc4)c3)=Nc3c(N)nc(N)nc3N2)cc1 (stereo not given)	70.9%	21.3%	78.7%	66.1%	55.6%	63.1%	67%	67.9%	63.7%	42.3%
O=C(Nc1cccnc1Nc1ccccc1)c1cn(Cc2cccc(Oc3ccccc3)c2)nn1	69.8%	33%	56.3%	57.3%	50.1%	53.6%	52.3%	42%	73%	27.5%
Cc1sc2nc(NCCN)[nH]c(=O)c2c1C	96.7%	103%	82.1%	81.1%	100%	91.4%	98%	88.1%	107%	85.1%
Clc1ccc(Nc2ncc(Cc3cccc(Cl)c3Cl)s2)cc1	102%	86.8%	96.7%	99.6%	93.3%	98.3%	100%	94.7%	96.6%	103%
COc1cc(-c2ccc(-c3ccc(C(=N)N)cc3)s2)cc(OC)c1OC	63.6%	1.05% (active)	32.7%	53.2%	80.9%	65.1%	46.2%	47.1%	63.5%	47.9%
O=CCCCOCc1ccccc1	102%	104%	95.8%	101%	113%	103%	95.1%	101%	103%	96.4%
COC(=O)c1sccc1-c1cc(O)c(C(=O)Nc2ccccc2)s1	99.1%	91.6%	84.5%	91.5%	115%	91.7%	99.4%	98.8%	91.6%	93.3%
COc1cc2c(cc1OCCCN1CCN(C(=S)SCCC(C#N)(c3ccccc3)c3ccccc3)CC1)N=C[C@@H]1CCCN1C2=O	-100% (active)	-5.69% (active)	-89.3% (active)	-31.1% (active)	-92.9% (active)	-72.5% (active)	-14.2% (active)	-94.7% (active)	-45.5% (active)	-76.6% (active)
N=C(N)c1ccc(-c2ccc(-c3ccccc3)o2)o1	46.3%	9.73% (active)	50.3%	29.8%	47%	38.1%	44%	35.3%	69.3%	14.1%
O=C1Nc2ccc(Cl)cc2/C1=C/c1ccc[nH]1	83.6%	100%	99.1%	40.7%	74%	96.4%	109%	88.6%	118%	78.4%
CCOC(=O)c1cn2ncnc(Oc3ccc(NC(=O)NC4CC4)c(Cl)c3)c2c1C	97%	73.6%	95.3%	89.3%	92.3%	88.9%	84.8%	79.5%	100%	98.9%
COc1ccc(C2[C@@H](Cl)C(=O)N2c2cc(OC)c(OC)c(OC)c2)cc1Cl (stereo not given in full)	6.13% (active)	5.8% (active)	69.1%	33.5%	-2.33% (active)	26.1%	8.96% (active)	9.09% (active)	31.5%	-4.46% (active)
CNC(=O)Nc1ccc(-c2ccc3ncnc(Nc4cccc(Cl)c4)c3c2)cc1	44.8%	60.3%	53.5%	65.7%	50.4%	52.2%	59.9%	74.3%	65.7%	63.2%
COc1ccc2[nH]cc(-c3nonc3-c3c[nH]c4ccc(Br)cc34)c2c1	43.8%	7.68% (active)	70.4%	5.3% (active)	76.7%	47%	26.1%	56.3%	64.2%	31.8%
CCCCCCCCn1ccc2cc(NC(=O)CN=[N+]=[N-])ccc21	108%	93.5%	109%	101%	104%	97.9%	100%	106%	103%	109%
CSc1ccc2c3c(n(CCCn4ccnc4)c(=O)c2c1)-c1ccccc1C3=O	28.5%	35.6%	87.8%	91.4%	46.3%	31.7%	12.1%	4.89% (active)	71%	26.6%
O=C(Oc1ccc2c(c1)sc1nc(-c3ccccc3)[nH]c(=O)c12)C(F)(F)F	44.2%	15.3%	33.3%	61.4%	43.8%	44%	51.9%	27.9%	49.1%	4.5% (active)
